# Results taken from PubChem BioAssay (NCATS).
# Results filed as inconclusive are left out. Active and inactive are the calls of the source. Unless noted, calls follow the shape of the full dose curve.
# How the values were obtained:
# [1] = biological target: Bile acid receptor (Homo sapiens) (UniProt Q96RI1); assay: qHTS assay for small molecule agonists of farnesoid X receptor signaling (AID 588527); conditions: HEK293T FXR-UAS-bla, beta-lactamase ratio, 16 h; activation: stronger effect = higher value;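 also: series mostly up to about 77 µM; 0% = vehicle basal and 100% = reference agonist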
# Sequence of Bile acid receptor (Homo sapiens) (Q96RI1 whole entry, looked up): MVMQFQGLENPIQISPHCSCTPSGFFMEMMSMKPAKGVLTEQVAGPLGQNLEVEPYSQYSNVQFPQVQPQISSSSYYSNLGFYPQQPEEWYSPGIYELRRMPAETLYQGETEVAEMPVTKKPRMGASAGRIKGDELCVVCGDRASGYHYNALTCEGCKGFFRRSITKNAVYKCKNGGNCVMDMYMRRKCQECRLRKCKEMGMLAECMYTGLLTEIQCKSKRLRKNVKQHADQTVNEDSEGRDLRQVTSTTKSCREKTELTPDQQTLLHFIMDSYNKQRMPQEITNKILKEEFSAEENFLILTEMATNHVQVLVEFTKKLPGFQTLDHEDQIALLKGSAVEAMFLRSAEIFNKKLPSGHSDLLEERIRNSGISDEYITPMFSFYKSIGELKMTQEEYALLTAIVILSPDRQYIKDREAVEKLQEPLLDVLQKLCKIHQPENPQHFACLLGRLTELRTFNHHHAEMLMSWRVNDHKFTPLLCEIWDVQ
# In short: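 Agonist-mode beta-lactamase reporter in GeneBLAzer FXR-UAS-bla HEK293T cells, titration up to 92 uM, 16 h exposure at 37 C, CCF4 fluorescence. Response scaled to DMSO (0%) and 100 uM chenodeoxycholic acid (100%), then Hill-fitted for EC50 and efficacy.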
# [2] = biological target: Glucocorticoid receptor (Homo sapiens) (UniProt P04150); assay: qHTS assay for small molecule agonists of glucocorticoid receptor signaling (AID 588532; active = well fitted curve in the direction sought with a large enough effect in the signal ratio, with a control signal flat; the % refers to the signal ratio;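 also: 100% = dexamethasone at 0.1 µM and 0% = DMSO only wells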); conditions: HeLa MMTV-bla, beta-lactamase ratio, agonist, 18 h; activation: stronger effect = higher value, percent of dexamethasone control, DMSO zero
# Sequence of Glucocorticoid receptor (Homo sapiens) (P04150 whole entry, looked up): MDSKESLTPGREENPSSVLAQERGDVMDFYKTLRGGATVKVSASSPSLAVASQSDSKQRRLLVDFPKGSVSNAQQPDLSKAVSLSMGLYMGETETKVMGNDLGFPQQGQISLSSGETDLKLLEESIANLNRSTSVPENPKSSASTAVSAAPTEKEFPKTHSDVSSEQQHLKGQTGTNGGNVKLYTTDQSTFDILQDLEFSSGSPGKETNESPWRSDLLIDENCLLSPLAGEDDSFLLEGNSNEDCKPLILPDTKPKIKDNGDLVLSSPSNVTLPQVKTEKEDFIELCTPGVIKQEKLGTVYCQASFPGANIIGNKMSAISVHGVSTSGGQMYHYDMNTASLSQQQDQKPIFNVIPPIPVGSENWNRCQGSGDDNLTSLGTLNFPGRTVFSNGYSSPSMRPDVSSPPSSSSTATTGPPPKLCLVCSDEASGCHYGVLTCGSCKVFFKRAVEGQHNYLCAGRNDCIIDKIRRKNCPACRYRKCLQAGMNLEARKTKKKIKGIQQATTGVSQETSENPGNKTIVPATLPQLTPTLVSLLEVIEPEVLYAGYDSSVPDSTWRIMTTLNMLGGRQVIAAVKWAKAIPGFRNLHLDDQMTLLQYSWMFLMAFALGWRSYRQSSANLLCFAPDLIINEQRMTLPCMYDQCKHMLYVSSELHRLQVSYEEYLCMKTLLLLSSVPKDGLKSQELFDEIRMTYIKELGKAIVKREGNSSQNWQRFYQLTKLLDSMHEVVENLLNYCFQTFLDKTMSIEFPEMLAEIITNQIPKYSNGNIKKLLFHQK
# In short: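 MMTV-bla HeLa beta-lactamase reporter cells in 1% charcoal/dextran FBS medium, compounds up to 92 uM for 18 h at 37 C, CCF4 readout; normalized to 0.1 uM dexamethasone (100%), EC50 and efficacy from Hill fits.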
# [3] = biological target: Peroxisome proliferator-activated receptor gamma (Homo sapiens) (UniProt P37231); assay: qHTS assay for small molecule agonists of peroxisome proliferator-activated receptor gamma signaling (AID 588536; active = well fitted curve in the direction sought with a large enough effect in the signal ratio, with a control signal flat, not every such curve was filed as active; the % refers to the signal ratio;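 also: 0% = DMSO basal wells and 100% = rosiglitazone at 2 µM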)
# Sequence of Peroxisome proliferator-activated receptor gamma (Homo sapiens) (P37231 whole entry, looked up): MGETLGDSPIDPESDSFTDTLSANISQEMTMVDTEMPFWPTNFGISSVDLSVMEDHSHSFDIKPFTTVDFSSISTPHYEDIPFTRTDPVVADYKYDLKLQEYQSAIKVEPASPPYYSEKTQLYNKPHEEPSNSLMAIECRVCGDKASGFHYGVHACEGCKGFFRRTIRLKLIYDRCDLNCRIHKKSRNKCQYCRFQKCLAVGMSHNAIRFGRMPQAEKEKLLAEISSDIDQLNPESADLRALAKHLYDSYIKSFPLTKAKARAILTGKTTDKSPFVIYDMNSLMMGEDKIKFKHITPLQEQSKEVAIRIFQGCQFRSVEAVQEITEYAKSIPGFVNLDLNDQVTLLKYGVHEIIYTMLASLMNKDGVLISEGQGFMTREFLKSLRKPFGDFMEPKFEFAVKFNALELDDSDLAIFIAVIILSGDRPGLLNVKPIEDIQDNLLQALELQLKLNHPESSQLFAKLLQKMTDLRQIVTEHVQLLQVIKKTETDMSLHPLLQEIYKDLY
# In short: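 Ratiometric blue/green fluorescence (405 nm excitation; 460 and 530 nm emission) from CCF4-loaded HEK293 reporter cells serves as signal. Exposure to test compounds lasts 16 h at 37 C in medium containing 1% charcoal/dextran-treated serum.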
# [4] = biological target: Vitamin D3 receptor (Homo sapiens) (UniProt P11473); assay: qHTS assay for small molecule agonists of vitamin D receptor signaling (AID 588543);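 also: 0% = DMSO basal and 100% = reference agonist control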
# Sequence of Vitamin D3 receptor (Homo sapiens) (P11473 whole entry, looked up): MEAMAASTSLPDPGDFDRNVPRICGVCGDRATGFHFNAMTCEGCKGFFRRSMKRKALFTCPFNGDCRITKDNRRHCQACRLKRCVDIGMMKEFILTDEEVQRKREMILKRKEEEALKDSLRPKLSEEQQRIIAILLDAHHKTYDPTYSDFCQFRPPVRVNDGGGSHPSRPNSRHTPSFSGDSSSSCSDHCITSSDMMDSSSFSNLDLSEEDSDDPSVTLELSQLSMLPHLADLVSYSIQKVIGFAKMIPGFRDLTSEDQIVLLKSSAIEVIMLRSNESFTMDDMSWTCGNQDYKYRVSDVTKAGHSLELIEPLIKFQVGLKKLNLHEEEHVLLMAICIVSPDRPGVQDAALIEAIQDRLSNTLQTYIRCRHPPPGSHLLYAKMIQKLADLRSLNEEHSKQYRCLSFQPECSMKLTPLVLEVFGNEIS
# In short: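 β-lactamase reporter, VDR-UAS-bla HEK293T, agonist mode. Cells plated 5 h at 37 °C, compound titration 16 h at 37 °C, CCF4 dye 2 h RT, ratio 460/530 nm. Hill fit → EC50, efficacy vs 50 nM 1α,25-(OH)2D3.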
# [5] = biological target: Thyroid hormone receptor beta (Homo sapiens) (UniProt P10828); assay: qHTS assay for small molecule agonists of thyroid hormone receptor beta signaling (AID 588545)
# Sequence of Thyroid hormone receptor beta (Homo sapiens) (P10828 whole entry, looked up): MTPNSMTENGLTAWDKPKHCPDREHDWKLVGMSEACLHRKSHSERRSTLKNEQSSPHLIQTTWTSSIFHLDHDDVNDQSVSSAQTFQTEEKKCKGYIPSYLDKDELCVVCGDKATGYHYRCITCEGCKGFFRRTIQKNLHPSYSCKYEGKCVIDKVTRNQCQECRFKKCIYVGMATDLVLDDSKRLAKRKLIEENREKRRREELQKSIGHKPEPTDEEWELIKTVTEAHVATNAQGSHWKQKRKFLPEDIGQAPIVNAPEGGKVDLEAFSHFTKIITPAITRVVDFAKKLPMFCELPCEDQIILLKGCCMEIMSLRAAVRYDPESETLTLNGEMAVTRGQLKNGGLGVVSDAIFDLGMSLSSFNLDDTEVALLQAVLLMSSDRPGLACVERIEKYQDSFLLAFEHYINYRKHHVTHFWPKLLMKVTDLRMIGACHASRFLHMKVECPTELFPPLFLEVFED
# In short: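 Agonist activity was read as beta-lactamase CCF4 fluorescence (405 ex, 460/530 em), scaled between DMSO (0%) and 10 nM T3 (100%), then Hill-fitted for EC50 and efficacy. HEK 293 TR-UAS-bla cells in 2% charcoal/dextran FBS medium were exposed 18 h at 37 C.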
# [6] = qHTS assay for small molecule activators of the p53 signaling pathway (AID 651743; active = well fitted activation curve with a large enough effect in the signal ratio, not every such curve was filed as active; the % refers to the signal ratio; also: potency is read from the fitted curve at half-maximal effect; as to activation: series mostly up to about 92 µM; % of control where 0% means no effect); conditions: HCT-116 p53RE-bla, beta-lactamase FRET ratio, 16 h; activation: stronger effect = higher value
# In short: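 p53RE-bla HCT-116 cells carrying a beta-lactamase reporter under p53 response elements were exposed to compounds for 16 hours at 37 C. Reporter activity read as fluorescence after 2 hours at room temperature with LiveBLAzer B/G FRET substrate.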
# [7] = qHTS assay for small molecule activators of the nuclear factor-kappa B (NF-kB) signaling pathway (AID 651749; active = well fitted activation curve with a large enough effect in the signal ratio; the % refers to the signal ratio; also: series mostly up to about 77 µM; % of control where 0% means no effect); conditions: NF-kB-bla ME-180 cells, beta-lactamase FRET ratio, 16 h; activation: stronger effect = higher value
# In short: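 NF-kB-bla ME-180 cells carrying a beta-lactamase reporter under an NF-kB response element, 2,000 cells/well, exposed to compound for 16 hr at 37C; FRET-based beta-lactamase fluorescence read-out of pathway activation.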
# [8] = qHTS assay for environmental chemicals that activate the Aryl hydrocarbon Receptor (AhR) signaling pathway (AID 651777; active = well fitted curve in the direction sought with a large enough effect; an effect the other way counts as inactive or inconclusive; also: nearly all actives have a fitted effect of over 15% in size; also: potency is read from the fitted curve at half-maximal effect; as to activation: % of control where 0% means no effect); conditions: 1A2-DRE human hepatoma cells, luciferase, 24 h; activation: stronger effect = higher value
# In short: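 Luminescence (One-Glo, 30 min, room temperature) reports AhR-driven luciferase in stably transfected human hepatoma cells bearing DRE and CYP1A2 promoter. Cells (1,200/well) were treated with compound for 24 hr at 37 C in qHTS format.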
# [9] = biological target: Peroxisome proliferator-activated receptor alpha (Homo sapiens) (UniProt Q07869); assay: qHTS assay for small molecule agonists of the peroxisome proliferator-activated receptor alpha (PPARalpha) signaling pathway (AID 651778; active = well fitted curve in the direction sought with a large enough effect; an effect the other way counts as inactive or inconclusive; also: % of control where 0% means no effect); conditions: PathHunter PPARalpha complementation, chemiluminescence, 6 h; max response: stronger effect = higher value
# Sequence of Peroxisome proliferator-activated receptor alpha (Homo sapiens) (Q07869 whole entry, looked up, the tested form may be a part): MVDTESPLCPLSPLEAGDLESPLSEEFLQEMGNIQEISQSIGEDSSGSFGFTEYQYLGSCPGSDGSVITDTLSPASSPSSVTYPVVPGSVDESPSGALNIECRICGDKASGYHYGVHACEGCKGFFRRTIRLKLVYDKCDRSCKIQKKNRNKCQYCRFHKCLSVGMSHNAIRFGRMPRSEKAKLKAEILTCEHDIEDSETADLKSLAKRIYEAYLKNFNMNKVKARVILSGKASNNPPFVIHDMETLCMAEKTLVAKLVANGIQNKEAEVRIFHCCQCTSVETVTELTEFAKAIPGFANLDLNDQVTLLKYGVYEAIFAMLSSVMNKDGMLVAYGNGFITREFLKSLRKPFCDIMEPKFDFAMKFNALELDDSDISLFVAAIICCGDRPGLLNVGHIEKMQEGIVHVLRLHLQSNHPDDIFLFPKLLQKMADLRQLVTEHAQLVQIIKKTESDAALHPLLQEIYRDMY
# In short: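 Enzyme-fragment complementation assay in which ligand-bound PPARalpha translocates and forms an active enzyme that generates chemiluminescence. Cells were plated overnight, exposed to compound for 6 hr at 37 C, and then given detection reagent for 60 min at room temperature.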
# [10] = qHTS assay for small molecule agonists of the antioxidant response element (ARE) signaling pathway measured by Nrf2-dependant transcriptional activity - cell viability counter screen (AID 720653; active = well fitted curve in the direction sought with a large enough effect in the repeat runs; an effect the other way counts as inactive or inconclusive; also: % is scaled to controls: 0 for no effect and ±100 for the full control effect); conditions: ARE-bla HepG2 viability, CellTiter-Glo ATP luminescence, 16 h; max response: stronger effect = lower value
# In short: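 ARE-bla HepG2 cells treated with compounds for 16 h at 37C; this counter screen measures viability as intracellular ATP by CellTiter-Glo luminescence after 30 min at room temperature.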
# [11] = qHTS assay for cell viability of the p53RE-bla HCT-116 cell line (AID 743292; active = well fitted curve in the direction sought with a large enough effect; an effect the other way counts as inactive or inconclusive; also: % is scaled to controls: 0 for no effect and ±100 for the full control effect; nearly all actives have a fitted effect of over 55% in size)
# In short: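 ATP-based luminescent viability (CellTiter-Glo, 30 min RT) after 16 h compound treatment at 37 C of p53RE-bla HCT-116 cells, seeded at 4,000 cells/well and rested 5 h before dosing.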
# [12] = biological target: Peroxisome proliferator-activated receptor delta (Homo sapiens) (UniProt Q03181); assay: qHTS assay for small molecule agonists of peroxisome proliferator-activated receptor delta signaling (AID 588534);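 also: 0% = DMSO basal wells and 100% = positive control agonist at 10 µM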
# Sequence of Peroxisome proliferator-activated receptor delta (Homo sapiens) (Q03181 whole entry, looked up): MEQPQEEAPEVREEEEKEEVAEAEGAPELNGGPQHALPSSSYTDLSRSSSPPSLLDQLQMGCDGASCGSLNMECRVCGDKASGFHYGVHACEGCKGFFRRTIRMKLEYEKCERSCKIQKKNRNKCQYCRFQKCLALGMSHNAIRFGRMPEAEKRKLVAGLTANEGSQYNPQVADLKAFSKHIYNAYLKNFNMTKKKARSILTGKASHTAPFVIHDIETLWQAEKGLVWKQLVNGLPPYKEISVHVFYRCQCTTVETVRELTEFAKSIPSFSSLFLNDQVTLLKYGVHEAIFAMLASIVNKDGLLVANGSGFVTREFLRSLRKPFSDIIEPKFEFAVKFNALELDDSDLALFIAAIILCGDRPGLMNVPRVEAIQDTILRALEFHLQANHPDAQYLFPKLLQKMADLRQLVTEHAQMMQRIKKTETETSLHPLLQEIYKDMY
# In short: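 Cells carrying a PPAR-delta beta-lactamase reporter were treated with compounds for 18 h at 37 °C in agonist mode. CCF4 fluorescence was read after 2 h; EC50 and efficacy from Hill fits.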
# [13] = biological target: Glucocorticoid receptor (Homo sapiens) (UniProt P04150); assay: qHTS assay for small molecule antagonists of glucocorticoid receptor signaling (AID 588533; active = well fitted inhibition curve with a large enough effect in the signal ratio, with a control signal flat, not every such curve was filed as active; the % refers to the signal ratio; also: % is scaled to controls: 0 for no effect and ±100 for the full control effect)
# In short: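 Antagonist-mode qHTS: compound titrations added to GRE-bla HeLa cells, then dexamethasone 2 nM final; 18 h, 37 C. CCF4 FRET fluorescence normalized to dexamethasone and DMSO; IC50 from Hill fit.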
# [14] = qHTS assay for small molecule antagonists of peroxisome proliferator-activated receptor delta signaling (AID 588535; active = well fitted inhibition curve with a large enough effect in the signal ratio, with a control signal flat, not every such curve was filed as active; the % refers to the signal ratio;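 as to max response: cells co-treated with a PPAR-delta agonist as stimulator during compound exposure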); conditions: HEK293T PPARd-UAS-bla, beta-lactamase FRET ratio, 18 h; 460 nm channel
# In short: (§1)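 Antagonist-mode beta-lactamase reporter (GeneBLAzer PPAR-delta-UAS-bla) in HEK293T cells, 2% charcoal/dextran FBS, 4000 cells/well. Compound titrations, 18 h at 37 C; CCF4 ratio read, IC50 and efficacy from Hill fits.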
# [15] = biological target: Peroxisome proliferator-activated receptor delta (Homo sapiens) (UniProt Q03181); assay: as above
# In short: as §1
# [16] = biological target: Vitamin D3 receptor (Homo sapiens) (UniProt P11473); assay: qHTS assay for small molecule antagonists of vitamin D receptor signaling (AID 588541);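 also: receptor activated by calcitriol during compound treatment; series mostly up to about 77 µM; % is scaled to controls: 0 for no effect and ±100 for the full control effect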
# In short: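 VDR-UAS-bla HEK293T cells in 2% charcoal-stripped FBS were stimulated with 1-alpha,25-dihydroxyvitamin D3 (3 nM final) plus compound for 16 h at 37 C. The beta-lactamase CCF4 readout was normalized to 50 nM agonist and DMSO, and Hill fits gave IC50.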
# [17] = qHTS assay for small molecule agonists of retinoid X receptor alpha signaling (AID 588544); conditions: HEK293T RXRa-UAS-bla, beta-lactamase reporter, 18 h; 530 nm emission;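 as to activation: 0% = DMSO basal wells and 100% = reference agonist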
# [18] = biological target: Retinoic acid receptor RXR-alpha (Homo sapiens) (UniProt P19793); assay: as above
# Sequence of Retinoic acid receptor RXR-alpha (Homo sapiens) (P19793 whole entry, looked up): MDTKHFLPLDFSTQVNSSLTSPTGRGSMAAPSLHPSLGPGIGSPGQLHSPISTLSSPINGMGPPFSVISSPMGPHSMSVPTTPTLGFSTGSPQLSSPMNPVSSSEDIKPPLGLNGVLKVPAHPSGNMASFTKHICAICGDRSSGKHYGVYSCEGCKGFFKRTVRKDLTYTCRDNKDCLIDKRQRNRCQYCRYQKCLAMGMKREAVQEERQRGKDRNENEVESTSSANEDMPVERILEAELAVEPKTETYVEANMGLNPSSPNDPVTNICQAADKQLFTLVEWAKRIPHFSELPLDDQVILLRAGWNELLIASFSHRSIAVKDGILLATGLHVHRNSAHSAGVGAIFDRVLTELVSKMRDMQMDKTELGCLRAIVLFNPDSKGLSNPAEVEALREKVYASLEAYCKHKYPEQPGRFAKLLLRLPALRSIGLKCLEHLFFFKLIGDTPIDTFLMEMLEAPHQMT
# [19] = qHTS assay for small molecule antagonists of retinoid X receptor alpha signaling (AID 588546; active = well fitted inhibition curve with a large enough effect in the signal ratio, with a control signal flat, not every such curve was filed as active; the % refers to the signal ratio;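 also: cells stimulated with 9-cis-retinoic acid as agonist; % is scaled to controls: 0 for no effect and ±100 for the full control effect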); conditions: HEK293T RXRa-UAS-bla, beta-lactamase ratio, antagonist mode; measured here: W530 green channel, cytotoxicity proxy
# In short: (§2)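 Beta-lactamase reporter inhibition, read as CCF4 fluorescence ratio (ex 405, em 460/530 nm) after 2 h at RT. HEK293T UAS-bla cells, 2500/well, were stimulated with 9-cis-RA at 500 or 100 nM final alongside test compound for 18 h at 37 C.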
# [20] = biological target: Retinoic acid receptor RXR-alpha (Homo sapiens) (UniProt P19793); assay: as above; conditions: HEK293T RXRa-UAS-bla, beta-lactamase ratio, antagonist mode
# In short: as §2
# [21] = biological target: Thyroid hormone receptor beta (Homo sapiens) (UniProt P10828); assay: qHTS assay for small molecule antagonists of thyroid hormone receptor beta signaling (AID 588547; active = well fitted inhibition curve with a large enough effect in the signal ratio, with a control signal flat, not every such curve was filed as active; the % refers to the signal ratio); conditions: TR-UAS-bla HEK293, beta-lactamase ratio, antagonist mode, 18 h
# In short: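 TR-UAS-bla GripTite HEK293 cells in 2% charcoal/dextran FBS medium; compounds 0.59 nM to 92 uM with T3 at 0.4nM final, 18 h at 37 C. Beta-lactamase read by CCF4 fluorescence (460/530 nm); Hill fits gave IC50 and efficacy.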
# [22] = qHTS assay for small molecule agonists of the antioxidant response element (ARE) signaling pathway (AID 651741; active = well fitted activation curve with a large enough effect in the signal ratio; the % refers to the signal ratio; also: potency is read from the fitted curve at half-maximal effect)
# In short: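 CellSensor ARE-bla HepG2 cells (2,000/well) carrying ARE-driven beta-lactamase, exposed 16 h at 37 C. LiveBLAzer B/G FRET substrate added for 2 h at room temperature; fluorescence intensity read.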
# [23] = qHTS assay for small molecule agonists of the antioxidant response element (ARE) signaling pathway measured by Nrf2-dependant transcriptional activity (AID 720636; active = well fitted curve in the direction sought with a large enough effect in the repeat runs; an effect the other way counts as inactive or inconclusive; also: % of control where 0% means no effect)
# In short: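 Nrf2-dependent transcription read as ONE-Glo luciferase signal from ARE-luc HepG2 reporter cells after 16 hr compound treatment at 37 C, 5% CO2, in assay medium with 1% dialyzed FBS.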
# [24] = qHTS assay for cell viability of HEK293 cells (AID 743288; active = well fitted curve in the direction sought with a large enough effect; an effect the other way counts as inactive or inconclusive; also: % is scaled to controls: 0 for no effect and ±100 for the full control effect; nearly all actives have a fitted effect of over 50% in size); conditions: ATP luminescence (CellTiter-Glo), 18 h; max response: stronger effect = lower value
# In short: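 Environmental chemicals tested in qHTS format against parental HEK293 cells; 18 h treatment, 37 C; read-out ATP luminescence (CellTiter-Glo), 30 min RT development.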
# [25] = biological target: Peroxisome proliferator-activated receptor gamma (Homo sapiens) (UniProt P37231); assay: qHTS assay for small molecule antagonists of peroxisome proliferator-activated receptor gamma signaling (AID 588537; active = well fitted inhibition curve with a large enough effect in the signal ratio, with a control signal flat, not every such curve was filed as active; the % refers to the signal ratio;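 also: reporter cells co-stimulated with 50 nM rosiglitazone agonist during compound treatment; % of control where 0% means no effect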)
# In short: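 PPARγ-UAS-bla HEK293 cells (3000/well) in 1% charcoal/dextran-stripped FBS are treated with compound, then stimulated with 50 nM rosiglitazone for 16 h at 37 °C. Read-out is CCF4 β-lactamase fluorescence after 2 h at RT. IC50 comes from Hill fits normalised to rosiglitazone and DMSO.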
# [26] = biological target: Nuclear receptor subfamily 1 group I member 2 (Rattus norvegicus) (UniProt Q9R1A7); assay: qHTS assay for small molecule activators of the rat pregnane X receptor (rPXR) signaling pathway (AID 651751; call rule not given here; also: 0% is about no effect); conditions: rPXR reporter cells, luciferase (One-Glo), 24 h
# Sequence of Nuclear receptor subfamily 1 group I member 2 (Rattus norvegicus) (Q9R1A7 whole entry, looked up): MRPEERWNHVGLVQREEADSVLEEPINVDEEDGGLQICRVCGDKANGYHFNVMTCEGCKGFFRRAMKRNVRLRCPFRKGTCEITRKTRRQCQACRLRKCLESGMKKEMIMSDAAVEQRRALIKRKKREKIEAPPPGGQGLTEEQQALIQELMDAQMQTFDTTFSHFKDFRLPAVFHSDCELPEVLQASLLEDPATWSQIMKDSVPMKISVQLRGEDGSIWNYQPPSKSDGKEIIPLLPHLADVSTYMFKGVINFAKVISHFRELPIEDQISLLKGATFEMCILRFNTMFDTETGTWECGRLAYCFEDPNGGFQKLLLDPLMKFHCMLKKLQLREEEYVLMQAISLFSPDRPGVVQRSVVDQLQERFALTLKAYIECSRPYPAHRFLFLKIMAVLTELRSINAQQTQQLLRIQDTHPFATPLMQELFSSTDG
# [27] = qHTS assay for small molecule activators of the human pregnane X receptor (PXR) signaling pathway (AID 720659; call rule not given here; also: 0% is about no effect)
structure (smiles),measurement,setting,value
C=C1C[C@]23C[C@@]1(O)CC[C@H]2[C@@]12C=C[C@H](O)[C@@](C)(C(=O)O1)[C@H]2[C@@H]3C(=O)O,activation,[1],0.442% (inactive)
CC(C)c1ccccc1,activation,[1],-3.82% (inactive)
N=C1C=CC(=C(c2ccc(N)cc2)c2ccc(N)cc2)C=C1,activation,[1],3.86% (inactive)
O=C=Nc1ccc(Cl)c(Cl)c1,activation,[1],2.96% (inactive)
CCCCNS(=O)(=O)c1ccccc1,activation,[1],2.61% (inactive)
CCCCCCCCCCCC(=O)OC,activation,[1],11.1% (inactive)
Oc1ccc(C(c2ccc(O)cc2)C(Cl)(Cl)Cl)cc1,activation,[1],0.126% (inactive)
CCC(C)Nc1ccc(NC(C)CC)cc1 (centres undefined),activation,[1],-2.74% (inactive)
O=P(O)(OCc1ccccc1)OCc1ccccc1,activation,[1],-0.26% (inactive)
CN(C)c1ccc(C(=O)c2ccc(N(C)C)cc2)cc1,activation,[1],-3.55% (inactive)
same,activation,[2],-2.75% (inactive)
same,Potency,[3],inactive
same,outcome,[4],inactive
same,Potency,[5],inactive
same,Potency,[6],3.98 µM (active)
same,activation,[7],1.06% (inactive)
same,Potency,[8],5.01 µM (active)
same,max response,[9],-1.25% (inactive)
same,max response,[10],-12.9% (inactive)
same,Potency,[11],inactive
CC(C)(C)OC=O,activation,[1],-2.91% (inactive)
O=C(O)CCCCCCC(=O)O,activation,[1],1.16% (inactive)
O=S(c1ccc(Cl)cc1)c1cc(Cl)c(Cl)cc1Cl (centres undefined),activation,[1],0.155% (inactive)
same,outcome,[12],inactive
Nc1cccc(N)c1,activation,[1],0.315% (inactive)
CC1(C)[C@H](C(=O)O[C@H](C#N)c2cccc(Oc3ccccc3)c2)[C@@H]1/C=C(\Cl)C(F)(F)F,activation,[1],-0.137% (inactive)
same,activation,[2],16% (inactive)
same,Potency,[13],inactive
same,outcome,[12],inactive
same,max response,[14],-6.46%
same,Potency,[15],inactive
same,Potency,[16],inactive
same,outcome,[4],inactive
same,max response,[17],9.43%
same,Potency,[18],inactive
same,Potency,[5],inactive
same,max response,[19],-6.94%
same,max response,[20],-28.2% (inactive)
same,activity change % (negative = inhibition),[21],3.81% (inactive)
same,Potency,[22],54.5 µM (active)
same,activation,[6],1.92% (inactive)
same,activation,[7],-0.133% (inactive)
same,activation,[8],0.227% (inactive)
same,max response,[9],-0.66% (inactive)
same,Potency,[23],inactive
same,max response,[10],-24% (inactive)
same,max response,[24],-15% (inactive)
same,Potency,[11],inactive
COc1nn(C(=O)NS(=O)(=O)c2ccccc2OC(F)(F)F)c(=O)n1C,activation,[1],1.22% (inactive)
same,Potency,[13],inactive
same,Potency,[3],inactive
same,Potency,[25],inactive
same,Potency,[16],inactive
same,outcome,[4],inactive
same,max response,[17],-2.96%
same,Potency,[18],inactive
same,Potency,[5],inactive
same,max response,[19],-2.65%
same,max response,[20],-13.4% (inactive)
same,activity change % (negative = inhibition),[21],8.96% (inactive)
same,activation,[7],-2.5% (inactive)
same,activation,[8],1.39% (inactive)
same,max response,[9],-1.08% (inactive)
same,Potency,[23],inactive
same,max response,[10],3.81% (inactive)
same,max response,[24],-3.61% (inactive)
same,Potency,[11],inactive
same,max response,[26],1.31% (inactive)
same,outcome,[27],inactive
